Source: PubChem (several laboratories)
Most compounds without a hit are left out; they make up all but 1.7% or so of the library.
LYP act: activators of human LYP (PTPN22) phosphatase | Q9Y2R2 | recombinant LYP, DiFMUP fluorescence; 0 = plate median, 100 = signal doubled | activation, % at 2 µM | hit rate 0.11% among 96,000;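 active = activation at 2 µM above a set limit, the mean plus 5 SD, cut at about 37% in these data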
LYP inh 2: inhibitors of human LYP (PTPN22) phosphatase. inhibition, % at 2 µM. recombinant LYP catalytic domain, DiFMUP fluorescence. hit rate 0.21% among 96,000. AID 640;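 active = inhibition at 2 µM at or above a set limit, the screen mean plus 3 SD, cut at about 24% in these data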;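 note: 0% = DMSO with enzyme and 100% = enzyme fully blocked by orthovanadate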
Plk1 PBD FP: blocks phosphopeptide binding to human Plk1 polo box domain; hit rate 0.13% among 97,000; P53350; Plk1 PBD phosphopeptide binding, fluorescence polarization; inhibition, %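 (tested at about 20 µM)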; in the data active = inhibition above about 34%, passing the limit was not always enough
Target sequence (P53350 whole entry, looked up, the tested form may be a part): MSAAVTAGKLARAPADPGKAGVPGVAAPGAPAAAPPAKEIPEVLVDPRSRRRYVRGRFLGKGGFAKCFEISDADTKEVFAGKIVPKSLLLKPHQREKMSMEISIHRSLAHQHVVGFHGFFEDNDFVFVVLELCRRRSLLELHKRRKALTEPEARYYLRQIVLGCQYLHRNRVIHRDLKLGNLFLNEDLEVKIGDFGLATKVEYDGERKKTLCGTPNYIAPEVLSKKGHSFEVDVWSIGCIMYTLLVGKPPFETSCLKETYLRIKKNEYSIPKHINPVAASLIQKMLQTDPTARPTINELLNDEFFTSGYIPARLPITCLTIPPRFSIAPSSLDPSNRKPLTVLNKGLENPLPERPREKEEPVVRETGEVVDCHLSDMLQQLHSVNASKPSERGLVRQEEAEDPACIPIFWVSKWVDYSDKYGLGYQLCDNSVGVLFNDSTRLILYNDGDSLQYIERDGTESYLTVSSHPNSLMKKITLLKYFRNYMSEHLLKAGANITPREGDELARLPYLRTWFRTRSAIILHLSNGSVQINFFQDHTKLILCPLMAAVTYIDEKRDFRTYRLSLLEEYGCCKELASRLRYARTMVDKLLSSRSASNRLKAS
PLK1 kinase inh: PLK1 (human) kinase inhibition; hit rate 0.53% among 97,000; recombinant PLK1 kinase, TR-FRET peptide phosphorylation; inhibition, % at 10 µM;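 active = inhibition of 50% or more in the single-concentration screen; inactive = inhibition below 50%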;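 note: 0% = DMSO max control and 100% = H-89 dihydrochloride min control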
PTK2B oligo ant: blocks oligomerization of human Pyk2 in cells | Q293 cells, Pyk2 FERM NanoBiT luminescence; active compounds read low | z-score (the deposit names both 25 µM and 10 µM) | hit rate 0.83% among 99,000 | AID 1347419;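 active = Z-score of -3 or lower, scaled per plate to the spread of control and sample wells; inactive = z-score above -3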;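 note: negative z-score means lost luminescence so less FERM oligomerization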
Redox H2O2 DR: redox cycling H2O2 generation counter-screen for Plk1 PBD. shares compounds with Plk1 PBD FP. DTT. EC50, µM. 120 tested, under 10 active. AID 876; call rule not given here
Active calls of the source: *.

`COc1ccc(OC)c(C(c2nnnn2CCc2ccccc2)N2CCN(c3ccccc3)CC2)c1` (stereo not given) gave LYP act -1, LYP inh 2 1, Plk1 PBD FP 3, PLK1 kinase inh 4 and PTK2B oligo ant -2.7.
Screening COc1ccc(N2CCN(C(CNS(=O)(=O)c3cc(F)ccc3F)c3cccnc3)CC2)cc1 (stereo not given) returned LYP act -1, LYP inh 2 3, Plk1 PBD FP 19, PLK1 kinase inh -35 and PTK2B oligo ant 0.29.
O=C(Cc1ccc(Cl)cc1)NCCN1CCCC1 was read as LYP act -8, LYP inh 2 5, Plk1 PBD FP 48*, PLK1 kinase inh -11, PTK2B oligo ant 0.36 and Redox H2O2 DR >50.
For COc1ccc(-c2nc3c(n2O)CCCC3=O)cc1OC the results were LYP act 1, LYP inh 2 -4, Plk1 PBD FP -7, PLK1 kinase inh -2 and PTK2B oligo ant -0.67.
CCCCN(C)CCNC(=O)c1ccc2c(c1)NC(=O)C(N1CCCCC1)S2 (stereo not given) was read as LYP act 3, LYP inh 2 -4, Plk1 PBD FP 19, PLK1 kinase inh -13 and PTK2B oligo ant 1.1.
`COc1ccc(NC(=O)C2CCC(=O)N2S(=O)(=O)c2ccc(C)cc2)c(OC)c1` (stereo not given) gave LYP act 3, LYP inh 2 -7, Plk1 PBD FP -22, PLK1 kinase inh -8 and PTK2B oligo ant 1.6.
Screening O=C(O)c1cccc(NC(=O)c2ccc3c(c2)C(=O)N(CC2CCCO2)C3=O)c1 (stereo not given) returned LYP act 6, LYP inh 2 -6, Plk1 PBD FP -10, PLK1 kinase inh -2 and PTK2B oligo ant -0.21.
`COc1ccnc(NCc2cccnc2)c1C#N` gave LYP act -3, LYP inh 2 9, Plk1 PBD FP -41, PLK1 kinase inh -8 and PTK2B oligo ant 0.16.
C=CCSC1=Nc2sccc2C2=NC(=O)CN12 was read as LYP act -4, LYP inh 2 7, Plk1 PBD FP -13, PLK1 kinase inh -8 and PTK2B oligo ant -0.5.
Screening O=C1CCC(C(=O)O)(c2ccccc2)C1 (stereo not given) returned LYP act 8, LYP inh 2 -8, Plk1 PBD FP 46*, PLK1 kinase inh -9 and Redox H2O2 DR >50.
`Cc1nn2c(=O)c(NC(=O)c3ccc(F)cc3)cnc2s1` gave LYP act 1, LYP inh 2 0, Plk1 PBD FP -3, PLK1 kinase inh -6 and PTK2B oligo ant 0.89.
`CC(C)Sc1nc(N2CCOCC2)c2c(c1C#N)CC(C)(C)N(C)C2` gave LYP act 2, LYP inh 2 1, Plk1 PBD FP 48*, PLK1 kinase inh 8, PTK2B oligo ant 0.43 and Redox H2O2 DR >50.
COc1ccc(C(=O)c2ccc(OC)c3cccc(O)c23)cc1OC was read as LYP act 0, LYP inh 2 2, Plk1 PBD FP -17, PLK1 kinase inh -5 and PTK2B oligo ant 0.19.
COC(=O)Nc1nc2c(s1)CCCC2 was read as PTK2B oligo ant -0.58.
`O=C(Nc1cccn(Cc2c(Cl)cccc2Cl)c1=O)c1c(Cl)cccc1Cl` gave LYP act -1, LYP inh 2 3, Plk1 PBD FP 51*, PLK1 kinase inh -10, PTK2B oligo ant -1.3 and Redox H2O2 DR >50.
`CC(=O)N1CCc2cc(Br)cc(S(=O)(=O)NCc3ccccn3)c21` gave LYP act -6, LYP inh 2 6, Plk1 PBD FP 56*, PLK1 kinase inh -4, PTK2B oligo ant -0.33 and Redox H2O2 DR >50.
Cc1ccc(C(=O)Nc2cnc3sc(C)nn3c2=O)cc1 was read as LYP act 0, LYP inh 2 -1, Plk1 PBD FP 34*, PLK1 kinase inh -15, PTK2B oligo ant -0.29 and Redox H2O2 DR >50.
Screening O=C(CC1C(=O)NCCN1C(=S)Nc1ccccc1)Nc1ccc2c(c1)OCCO2 (stereo not given) returned LYP act -2, LYP inh 2 6, Plk1 PBD FP 43*, PLK1 kinase inh -1, PTK2B oligo ant -1 and Redox H2O2 DR >50.
`Nc1ccc2c(c1)C(=O)C(=O)c1ccccc1-2` gave LYP act 4, LYP inh 2 -4, Plk1 PBD FP 95*, PLK1 kinase inh -1, PTK2B oligo ant -4.1* and Redox H2O2 DR >50.
Screening c1ccc(NCc2nnc3n2CCCCC3)cc1 returned LYP act -11, LYP inh 2 10, Plk1 PBD FP 45*, PLK1 kinase inh -17, PTK2B oligo ant -0.18 and Redox H2O2 DR >50.
`CC(=O)Nc1ccc2c(c1)C(=O)c1ccccc1C2=O` gave LYP act 6, LYP inh 2 -3, Plk1 PBD FP 25, PLK1 kinase inh -5 and PTK2B oligo ant -1.3.
For O=C(CN1C(=O)COc2ccccc21)NCc1ccccn1 the results were LYP act -5, LYP inh 2 7, Plk1 PBD FP -27, PLK1 kinase inh -10 and PTK2B oligo ant 0.87.
`CC1Cc2ccccc2N1C(=O)c1ccc2c(c1)nnn2C` (stereo not given) gave LYP act 9, LYP inh 2 -9, Plk1 PBD FP 50*, PLK1 kinase inh -6, PTK2B oligo ant -0.72 and Redox H2O2 DR >50.
For CCC(=O)Nc1ccc(-c2nnc(SCC(=O)Nc3nccs3)n2C)cc1 the results were LYP act 12, LYP inh 2 -14, Plk1 PBD FP 47*, PLK1 kinase inh 19, PTK2B oligo ant 0.42 and Redox H2O2 DR >50.
For Cc1nc(NC(=O)CSc2nc3cccnc3n2Cc2ccccc2)sc1C the results were LYP act -4, LYP inh 2 5, Plk1 PBD FP 10, PLK1 kinase inh -7 and PTK2B oligo ant -1.2.
For Cc1ccc(NC2=C/C(=N\S(=O)(=O)c3cccs3)c3ccccc3C2=O)c(C)c1 the results were LYP act -3, LYP inh 2 3, Plk1 PBD FP 62*, PLK1 kinase inh 5, PTK2B oligo ant -3.7* and Redox H2O2 DR >50.
Screening Cc1oc2c(c1C(=O)c1ccccc1)C(=O)C(=O)c1ccccc1-2 returned LYP act 2, LYP inh 2 -1, Plk1 PBD FP 124*, PLK1 kinase inh 0, PTK2B oligo ant -2.2 and Redox H2O2 DR >50.
`Cn1c(SCC(=O)Nc2nccs2)nnc1-c1ccco1` gave LYP act 3, LYP inh 2 -3, Plk1 PBD FP 10, PLK1 kinase inh 28 and PTK2B oligo ant 0.72.
CCn1ncc(CN2CCN(C(=O)Nc3ccccc3C(=O)OC)CC2)c1C was read as LYP act 0, LYP inh 2 -3, Plk1 PBD FP 39*, PLK1 kinase inh -7, PTK2B oligo ant 0.46 and Redox H2O2 DR >50.
For Cc1ccccc1Oc1ncnc2oc(-c3ccccc3)cc12 the results were LYP act 3, LYP inh 2 0, Plk1 PBD FP 68*, PLK1 kinase inh -7, PTK2B oligo ant -0.31 and Redox H2O2 DR >50.
For CCCc1nc2sc3c(c2c(=O)n1NC(=O)CCC(=O)O)CCCC3 the results were LYP act -7, LYP inh 2 10, Plk1 PBD FP 46*, PLK1 kinase inh -5, PTK2B oligo ant 0.32 and Redox H2O2 DR >50.
